Test results taken from PubChem BioAssay AID463173 (ICCB-Longwood Screening Facility, Harvard Medical School, 2010).
Among all 52,000 compounds or so, about 4,300 (8.3%) were called active. The full list was thinned out, with actives kept by preference. Unmarked numbers belong to inactive results. Rule as the data show it: active = survival mostly below about 52% (no sharp cut-off); inactive = mostly above about 56%.

system: DeltatarO mutant; experiment: S. aureus survival, RN4220 and DeltatarO strains – OD600, teichoic acid synthesis inhibitors, primary screen (AID 463173); conditions: S. aureus RN4220 wild type/DeltatarO growth, OD600, 18 h, active compounds read low, screened at 18.75 µg/mL (by protocol)

Row | Structure (SMILES) | survival
1 | CC(C)Oc1ccc(CNC(=O)CCn2c(=O)c3cccn3c3ccc(F)cc32)cc1 | 48%
2 | CC(C)Oc1ccc(CNC(=O)c2ccc(CS(=O)Cc3ccccc3Cl)o2)cc1 (stereo not given) | 109%
3 | O=C1N(CN2CCCCC2)c2ccccc2C12OCCCCO2 | 94%
4 | CC1CCN(S(=O)(=O)c2cc3c4c(c2)CC(=O)N4CCC3)CC1 | 102%
5 | CCCN(Cc1cc2cc(C)ccc2[nH]c1=O)C(=O)c1cccc(Cl)c1 | 73%
6 | COCCCNc1oc(-c2ccc(COc3ccccc3C)o2)nc1C#N | 43% (active)
7 | Cc1ccc(Cn2c(=O)n(-c3ccc(C)c(C)c3)c(=O)c3c(C)c(C)sc32)cc1 | 71%
8 | O=C(Nc1ccccc1C(F)(F)F)c1cc(-c2ccc3c(c2)OCCO3)on1 | 117%
9 | CCn1c(=O)c2sccc2n2c(CCC(=O)Nc3ccc(F)cc3)nnc12 | 82%
10 | CCC(C(=O)OC(C)C)n1cnc2sc3c(c2c1=O)CCC(C)C3 (stereo not given) | 93%
11 | CCOC(=O)c1cc2c(=O)n3ccccc3nc2n(CC2CCCO2)c1=NC(=O)c1cccc(C)c1 (stereo not given) | 29% (active)
12 | CCOC(=O)c1cccc(NC(=O)CCn2c(=O)oc3ccccc32)c1 | 39% (active)
13 | CCc1ccc(NC(=O)Cn2c(=O)n(-c3ccccc3C)c(=O)c3c2c2cc(OC)ccc2n3C)cc1 | 67%
14 | CCCC(=O)NC(C)c1nc2ccccc2n1Cc1ccccc1 (stereo not given) | 101%
15 | CS(=O)(=O)c1ccc2nc(NC(=O)c3ccccc3)sc2c1 | 81%
16 | COc1ccc(Cl)c(Cn2c(NCCN)nc3c2c(=O)n(C)c(=O)n3C)c1 | 56% (active)
17 | COC(=O)c1c(N)n(-c2cc(Cl)cc(Cl)c2)c2nc3ccccc3nc12 | 44% (active)
18 | O=C(NCC(c1cccnc1)N1CCc2ccccc2C1)C(=O)Nc1ccc(F)cc1F (stereo not given) | 107%
19 | O=C1c2[nH]nc(-c3ccccc3O)c2C(c2cccc(OCc3ccccc3)c2)N1CCCO (stereo not given) | 56% (active)
20 | Cc1ccc(Sc2c(C(=O)NCc3cccc(F)c3)[nH]c3ccccc23)cc1 | 72%
21 | Cc1cccc2nc(-c3cccc(NS(=O)(=O)c4ccccc4)c3)cn12 | 35% (active)
22 | CCOC(=O)c1cccc(NC(=O)NCc2ccc3c(c2)CCN3C(=O)c2ccccc2)c1 | 116%
23 | COc1ccc(Cl)cc1NC(=O)CSc1nnc(C)n2c1cc1occc12 | 50%
24 | CCOc1cccc2sc(N(Cc3cccnc3)C(C)=O)nc12 | 89%

Row | Structure (SMILES) | survival
25 | COc1cccc2c1Oc1ncccc1N(C(=O)CCC(=O)NCc1ccc(OC(C)C)cc1)C2 | 83%
26 | Cc1ccc2nc(NC(=O)c3cc(=O)c4cc(Cl)ccc4o3)sc2c1 | 47%
27 | Cc1ccc(C)c(CN2C(=O)c3ccccc3S(=O)(=O)c3ccc(C(=O)N4CCCCC4)cc32)c1 | 61%
28 | Cc1ccc(NC(=O)CSc2nc(-c3ccc(F)cc3)cc(C(F)(F)F)c2C#N)cc1 | 63%
29 | CCOC(=O)N1CCC2(CC1)OC(=O)C(C)=C2C(=O)NCc1ccc(C)cc1 | 70%
30 | O=C(CNC(=O)c1ccc(Cl)cc1)OCc1cc(=O)n2nc(C3CC3)sc2n1 | 67%
31 | Cc1cccc(C(=O)Nc2cccc(C(=O)OCc3cc(=O)n4nc(C(C)C)sc4n3)c2)c1 | 113%
32 | COc1cc(OC)c(NC(=O)N2CCC(CN3CCCC3)CC2)cc1Cl | 84%
33 | CCOc1ccc(CNC(=O)c2cnc3sc(N4CCC(C)CC4)nn3c2=O)cc1OC | 74%
34 | COc1ccc(-c2cc(C(F)(F)F)nc(S(=O)(=O)CCCC(=O)Nc3ccccc3C(F)(F)F)n2)cc1OC | 70%
35 | COc1ccc(NC2=C(c3ccccc3)C(=O)c3ccccc32)cc1Cl | 116%
36 | CNC(=O)C1CCC(Cn2c(=O)c3sccc3n(CC(=O)Nc3cc(F)ccc3F)c2=O)CC1 (stereo not given) | 79%
37 | CCc1ccc(NC(=O)c2cc(-c3cccs3)on2)cc1 | 161%
38 | CC1(C(=O)NC2CCCCC2)Cc2ccccc2C(=O)N1Cc1ccc(Cl)cc1 (stereo not given) | 92%
39 | CCC(CC)C(=O)Nc1nnc(SCc2cc(=O)c3ccccc3[nH]2)s1 | 115%
40 | CC1CCCCN1C(=O)Cn1ncc2c3ccccc3n(Cc3ccccc3F)c2c1=O (stereo not given) | 32% (active)
41 | Cc1ccc(NS(=O)(=O)c2c(C)nc3sccn3c2=O)c(Cl)c1 | 132%
42 | COc1ccc(-c2nn3c(=O)cc(CN4CCN(C(=O)Nc5ccc(C)c(Cl)c5)CC4)nc3s2)cc1 | 78%
43 | COc1ccccc1CNC(=O)C1CCN(c2nc3ccc(C)cc3[nH]2)CC1 | 100%
44 | COC(=O)c1nc2n(n1)C(c1cc(OC)ccc1OC)C(C(=O)Nc1ccc(C)cc1C)=C(C)N2 (stereo not given) | 79%
45 | COC(=O)c1ccc(NC(=O)NC(C)c2c(-n3cccc3)sc(C)c2C)cc1 (stereo not given) | 52%
46 | Cc1cc(C)n(C(C)CC(=O)NCc2ccc(Cl)cc2)n1 (stereo not given) | 69%
47 | Fc1ccc(-c2cn3ccccc3n2)cc1 | 74%
48 | O=C(COc1ccccc1)N(Cc1cccnc1)c1nc2c(F)cccc2s1 | 84%

Row | Structure (SMILES) | survival
49 | CCOC(=O)C1CCCN(S(=O)(=O)c2ccc(Cl)cc2)C1 (stereo not given) | 95%
50 | CCc1ccc(-c2[nH]c3c(c2-c2sc(C)c(C(=O)OC)c2O)c(=O)[nH]c(=O)n3C)cc1 | 23% (active)
51 | COc1ccc(-c2cc(C(F)(F)F)n3nc(-c4ccc(Cl)cc4)cc3n2)cc1OC | 48%
52 | COC(=O)CSc1ncc(C#N)c(N)n1 | 110%
53 | COc1ccc(CCC(=O)NCc2nc3cccnc3n2Cc2ccc(F)cc2)cc1 | 119%
54 | CCOCCc1nn2c(=O)cc(COC(=O)COc3ccccc3Cl)nc2s1 | 88%
55 | O=C(CCCn1c(=O)c2ccccc2n(Cc2cccc(F)c2)c1=O)NCc1ccccc1Cl | 74%
56 | CCc1ccc(Nc2nc3ccccc3nc2NS(=O)(=O)c2ccccc2)cc1 | 28% (active)
57 | CCOc1cccc(C(=O)Nc2ccc3oc(-c4cccnc4)nc3c2)c1 | 56%
58 | C=CCNc1nc(C(C)C)nc2c1nnn2Cc1ccccc1 | 86%
59 | CCC(C(=O)Nc1ccccc1)n1nc(-c2cc(C)ccc2C)ccc1=O (stereo not given) | 37% (active)
60 | COc1ccc(NC(=O)c2sc3nc4n(c(=O)c3c2C)CCC4)cc1Cl | 108%
61 | Cc1ccc(N(C)S(=O)(=O)c2ccc(-c3coc(C)n3)cc2)cc1 | 75%
62 | Cc1cccc(N2CCN(C(=O)Cn3cnc4sc(C)c(S(=O)(=O)N5CCN(c6ncccn6)CC5)c4c3=O)CC2C)c1 (stereo not given) | 67% (active)
63 | Cc1ccc(Cn2c(Cc3ccccc3)nc3ccccc32)cc1 | -1% (active)
64 | COc1ccccc1C(=O)Nc1cc2c(cc1N1CCCCC1)n(C)c(=O)n2C | 78%
65 | CCc1ccccc1N(C)C(=O)c1cc2c(s1)-c1c(C)cccc1OC2 | 60%
66 | COc1cccc(N2CCN(C(=O)c3cnc4c(-c5ccccc5)c(C)nn4c3C)CC2)c1 | 87%
67 | CCOC(=O)C(Cc1c[nH]c2ccccc12)NC(=O)COc1ccc(CC)cc1 (stereo not given) | 33% (active)
68 | Cc1ccc(C)c(N2CCN(C(=O)CN3C(=O)COc4ccc(S(=O)(=O)N5CCCC5)cc43)CC2)c1 | 85%
69 | O=C(CCn1ccc2cc(S(=O)(=O)N3CCCC3)ccc21)NCc1ccccc1F | 94%
70 | CN(C)S(=O)(=O)c1ccc2c(c1)N(CC(=O)N1CCN(c3ccccc3F)CC1)CCS2 | 119%
71 | Cc1ccc(-c2nnc(Nc3ccc(S(N)(=O)=O)cc3)c3ccccc23)cc1S(=O)(=O)N1CCCCC1 | 103%
72 | CCCCN(CC)CCCNC(=O)c1cn(CC)c2ccc(S(=O)(=O)N3CCOCC3)cc2c1=O | 89%

Row | Structure (SMILES) | survival
73 | O=C(CCC1N=C2c3ccccc3N=C(SCc3ccc(Cl)cc3)N2C1=O)NCc1cccs1 (stereo not given) | 47% (active)
74 | CN1C(=O)Cc2cc(S(=O)(=O)CCC(=O)N3CCN(c4ccc(Cl)cc4)CC3)ccc21 | 86%
75 | O=C(NC1CCCC1)c1ccc2c(=O)n(Cc3ccccc3)c(SCc3ccccc3)nc2c1 | 92%
76 | CCc1cc(CC)c(/C=N/NC(N)=O)c(CC)c1/C=N/NC(N)=O | 94%
77 | COc1cccc(NC(=O)CCN2CCN(CCO)CC2)c1 | 158%
78 | COc1ccccc1CNC(=O)C(=O)NCC(c1cccs1)S(=O)(=O)c1ccc(F)cc1 (stereo not given) | 80%
79 | C=Cn1cccc1C(=O)O | 83%
80 | CCCCN(C)C(=O)CSc1nc2ccccc2nc1Cc1ccc(C)cc1 | 32% (active)
81 | CCOC(=O)c1ccccc1NC(=O)CN1CCCN(Cc2cccc(Cl)c2)S1(=O)=O | 101%
82 | Cc1cc(-c2ccc(C)c(S(=O)(=O)N(Cc3cccs3)C(C)C)c2)on1 | 65%
83 | CCC(=O)Nc1ccccc1-c1nc2ccccc2n(C(CC)C(=O)Nc2cccc(Cl)c2)c1=O (stereo not given) | 24% (active)
84 | CCCN1C(=O)C2(c3ccccc31)c1c(oc3ccc(F)cc3c1=O)C(=O)N2CCCOC(C)C (stereo not given) | 93%
85 | CCOc1ccc(Oc2nc(NC)nc(N3CCOCC3)n2)nn1 | 99%
86 | COc1ccc(CNC(=O)Cn2ccc3cc(S(=O)(=O)N4CCCCC4)ccc32)c(OC)c1 | 72%
87 | CCOC(=O)c1c(S(=O)(=O)N2CCC(C(=O)Nc3cccc(C)n3)CC2)c(C)n(C)c1C | 94%
88 | O=C(CSc1nnc(-c2ccc(F)cc2)o1)N1CCCc2ccccc21 | 72%
89 | CCCCNC(=O)c1ccc2c(c1)NC(=O)C(CS(=O)(=O)Cc1ccc(F)cc1Cl)N2 (stereo not given) | 74%
90 | CCc1ccc(CN(Cc2ccco2)c2cnc(S(C)(=O)=O)nc2C(=O)Nc2cccc(C)c2)cc1 | 46%
91 | CCOC(=O)c1cnc2ccc(OCC)cc2c1N1CCN(c2ccccc2F)CC1 | 0% (active)
92 | Cn1c(=O)c2ccccc2n2c(CCC(=O)N3CCN(c4cccc(Cl)c4)CC3)nnc12 | 82%
93 | CCCCc1nc2ccccc2n1CC(=O)N(COCC)c1c(C)cccc1CC | -12% (active)
94 | COc1ccc(CNC(=O)CC(c2ccc(OC)c(OC)c2)N2Cc3ccccc3C2=O)cc1 (stereo not given) | 87%
95 | CC(C)CCNC(=O)c1cc2sccc2n1Cc1ccc(F)cc1 | 87%
